This note sets out measurements from PubChem BioAssay.

Assay [1] relates to Human papillomavirus type 1a protein E7 (residues 44-93). The assay is described as follows: small molecules binding HPV E7 44-93 – biochemical, small-molecule microarray, residues 44-93, 635 nm fluorescence, primary screen (AID 1108).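 Also: E7 fragment applied at 1 µg/mL in TBST for 1 h at 4 C; score combines spot fluorescence with its signal to noise ratio.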 Particulars: fluorescence 635 nm, higher = more signal.
Assay [2] is described as follows: hepatitis C replication reporter changes, two-sided – Huh7 cells, luciferase reporter, HCV replication inhibitor project, primary screen (AID 1109).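 Also: huh7 hepatoma cells harbouring a luciferase neomycin HCV replicon reporter; luciferase luminescence as measure of HCV replicon replication; test concentration not given here.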 The following applies: Huh7 HCV replicon luciferase reporter, 48 h; higher = more signal. Background: Reporter assays use an easily measured gene product as a stand-in for the process of interest.
The target of assay [3] is Left-right determination factor 2 (Homo sapiens) (UniProt O00292). Briefly: small molecules binding LEFTY2 protein – biochemical, small-molecule microarray, 635 nm fluorescence scan, primary screen (AID 1110). The following applies: higher = more signal.
The target in assay [4] is Calmodulin-1 (Homo sapiens) (UniProt P0DP23). Briefly: small molecules binding calmodulin-1 with EGTA – biochemical, small-molecule microarray, Cy5-labelled CALM1, profiling panel (AID 1111).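 Also: labelled calmodulin applied in Tris saline Tween buffer holding calcium plus EGTA and DTT.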 The following applies: Cy5-CALM1 binding fluorescence, higher = more signal.
Assay [5] shares this target. Briefly: small molecules binding Ca-loaded calmodulin-1 – biochemical, small-molecule microarray, Cy5-labelled CALM1, plus calcium, artefact control for SMM control-protein annotation, profiling panel (AID 1112).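 Also: score merges spot fluorescence with signal to noise from triplicate slides.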 Particulars: Cy5-CALM1 binding fluorescence, higher = more signal.
A short description of assay [6]: probe aWnt5a binding to arrayed compounds – biochemical, biotinylated probe, 635/667 nm fluorescence, primary screen (AID 1113).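 Also: score merges 667 nm fluorescence intensity with signal-to-noise per printed feature.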 The following applies: small-molecule microarray, higher = more signal.
Assay [7] in a line: probe aShh binding to arrayed compounds – biochemical, biotinylated probe, 635/667 nm fluorescence, primary screen (AID 1114).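 Also: probe is biotin-labelled aShh protein from a stem cell growth factor screen; measures binding of labelled protein to compounds printed on the slide; score merges feature fluorescence at 667 nm with signal-to-noise.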 Particulars: small-molecule microarray, higher = more signal.
A short description of assay [8]: probe aNog binding to arrayed compounds – biochemical, biotinylated probe, 635/667 nm fluorescence, primary screen (AID 1115).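 Also: probe is biotinylated aNog protein used at 0.15 µg/mL for 1 h at 4 C; z-score combines 667 nm fluorescence of each spot with its signal to noise.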 The following applies: small-molecule microarray, higher = more signal.
Assay [9] concerns the target Torsin-1A-interacting protein 1 (Homo sapiens) (UniProt Q5JTV8). The assay is described as follows: compound microarray binding of lysate hLAP1 – cell lysate, small-molecule microarray, COS7 lysate, 635/667 nm fluorescence, primary screen (AID 1116). Particulars: 635 nm fluorescence, higher = more signal.
The target of assay [10] is Alpha-bungarotoxin (Bungarus multicinctus) (UniProt P60615). Briefly: compounds binding labelled alpha-BTX control protein – biochemical, small-molecule microarray, Alexa647 label, 635/667 nm fluorescence, artefact control for SMM control protein annotation, profiling panel (AID 1117). The following applies: alpha-BTX-A647 binding fluorescence, higher = more signal.
For a further assay, the target named is Albumin (Bos taurus) (UniProt P02769). Briefly: compounds binding labelled BSA control protein – biochemical, small-molecule microarray, Alexa647 label, 635/667 nm fluorescence, artefact control for SMM control protein annotation, profiling panel (AID 1118).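 Also: score merges 667 nm emission intensity and signal-to-noise per printed compound spot.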 The following applies: BSA-A647 binding, fluorescence 635 nm, higher = more signal.
Assay [11] in a line: probe aXIP binding to arrayed compounds – biochemical, NeuroSMM set, 635/667 nm fluorescence, primary screen (AID 1119).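 Also: probe is the protein aXip251-270 applied at 1 µg/mL to compound-printed slides; binding of probe to printed compounds measured as 667 nm fluorescence plus signal to noise.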 The following applies: small-molecule microarray, higher = more signal, called active from +8 up or from −8 down.
A short description of assay [12]: probe aNOTCH3 binding on compound microarray – biochemical, small-molecule microarray, 635/667 nm fluorescence, primary screen (AID 1120).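 Also: probe is a biotin-tagged antibody raised against NOTCH3 rather than NOTCH3 protein; score merges spot fluorescence near 667 nm with spot signal to noise.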 The following applies: higher = more signal.
The nature of assay [13]: probe aNOTCH2 binding on compound microarray – biochemical, small-molecule microarray, 635/667 nm fluorescence, primary screen (AID 1121).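 Also: score merges feature fluorescence read at 667 nm with its signal to noise.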 Particulars: higher = more signal.
Assay [14] addresses Carbonic anhydrase 2 (Homo sapiens) (UniProt P00918). Briefly: compounds binding carbonic anhydrase 2 – biochemical, small-molecule microarray, Alexa647-labelled CAII, profiling panel (AID 1122). Particulars: CAII-A647 binding fluorescence, higher = more signal.
Assay [15] can be described thus: COS7 lysate on small-molecule microarray, probe aHis, 635 nm (AID 1123).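 Also: z-score combines 667nm fluorescence intensity with signal-to-noise per printed compound spot.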 The following applies: COS7 cell lysate, fluorescence, higher = more signal.
Assay [16] can be described thus: probe aLAP1 signal on lysate-treated microarray – cell lysate, small-molecule microarray, COS7 lysate, primary screen (AID 1124).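 Also: lysate comes from COS7 cells expressing LAP1 and is applied at 0.3 µg/mL; score merges spot fluorescence near 667 nm with signal-to-noise over triplicate slides.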 Particulars: probe aLAP1, fluorescence, higher = more signal.
A further assay relates to Sam68 (KHDRBS1). Briefly: compounds binding KHDRBS1 protein – biochemical, small-molecule microarray, 635 nm fluorescence, primary screen (AID 1125).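 Also: score merges 667 nm channel intensity with signal to noise over triplicate slides.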 The following applies: higher = more signal.
Assay [17] concerns Chordin-like protein 2 (CHRDL2). Briefly: compounds binding chordin-like 2 – biochemical, small-molecule microarray, 635 nm fluorescence, primary screen (AID 1126).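 Also: printed compound slides probed with Chrdl2 protein at 4 µg/mL for 1 h at 4 C; score merges 667 nm emission intensity with signal to noise over three replicate slides.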 The following applies: fluorescence 635 nm, higher = more signal.
Assay [18] addresses Concanavalin-A (Canavalia ensiformis) (UniProt P02866). Briefly: compounds binding concanavalin A lectin – biochemical, small-molecule microarray, Alexa647 label, 635 nm, artefact control for SMM control protein annotation, primary screen (AID 1127).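 Also: z combines 667 nm emission intensity with signal-to-noise across three replicate slides.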 Particulars: ConA-A647 binding fluorescence, higher = more signal.

Activity calls are given as the source filed them.

Chain of Concanavalin-A (Canavalia ensiformis) (P02866 whole entry, looked up): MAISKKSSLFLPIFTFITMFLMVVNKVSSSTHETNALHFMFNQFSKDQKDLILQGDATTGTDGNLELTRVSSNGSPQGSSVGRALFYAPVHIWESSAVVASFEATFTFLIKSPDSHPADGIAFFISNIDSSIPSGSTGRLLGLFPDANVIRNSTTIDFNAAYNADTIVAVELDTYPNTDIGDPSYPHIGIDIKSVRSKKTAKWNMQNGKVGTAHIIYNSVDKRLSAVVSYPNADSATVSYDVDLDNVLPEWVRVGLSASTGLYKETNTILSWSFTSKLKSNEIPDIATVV
Chain of Albumin (Bos taurus) (P02769 whole entry, looked up): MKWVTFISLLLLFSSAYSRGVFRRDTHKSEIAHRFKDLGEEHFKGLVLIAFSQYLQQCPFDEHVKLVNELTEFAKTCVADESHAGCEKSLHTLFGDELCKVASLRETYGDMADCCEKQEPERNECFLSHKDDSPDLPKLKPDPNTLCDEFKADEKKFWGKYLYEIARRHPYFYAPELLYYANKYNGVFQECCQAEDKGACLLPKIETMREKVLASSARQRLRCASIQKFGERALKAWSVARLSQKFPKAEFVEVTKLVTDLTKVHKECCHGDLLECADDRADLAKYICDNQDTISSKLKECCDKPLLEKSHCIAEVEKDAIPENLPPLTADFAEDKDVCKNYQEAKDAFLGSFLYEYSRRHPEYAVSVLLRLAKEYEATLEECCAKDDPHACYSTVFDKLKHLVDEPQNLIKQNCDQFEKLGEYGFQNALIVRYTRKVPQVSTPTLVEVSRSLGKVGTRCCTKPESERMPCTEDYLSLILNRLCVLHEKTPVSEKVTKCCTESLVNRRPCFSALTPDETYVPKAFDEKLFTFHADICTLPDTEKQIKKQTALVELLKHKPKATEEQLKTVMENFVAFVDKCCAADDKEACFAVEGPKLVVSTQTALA
Chain of Left-right determination factor 2 (Homo sapiens) (O00292 whole entry, looked up): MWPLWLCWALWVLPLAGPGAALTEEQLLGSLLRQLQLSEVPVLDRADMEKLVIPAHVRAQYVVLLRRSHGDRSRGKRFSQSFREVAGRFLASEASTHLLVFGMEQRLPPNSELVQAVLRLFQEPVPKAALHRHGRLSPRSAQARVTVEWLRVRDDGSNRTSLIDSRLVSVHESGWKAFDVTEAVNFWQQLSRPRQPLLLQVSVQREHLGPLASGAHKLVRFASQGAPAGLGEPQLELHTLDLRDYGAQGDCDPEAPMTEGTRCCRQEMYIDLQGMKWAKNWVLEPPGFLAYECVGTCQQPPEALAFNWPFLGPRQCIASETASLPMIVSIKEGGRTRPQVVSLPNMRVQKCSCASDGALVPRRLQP
Chain of Alpha-bungarotoxin (Bungarus multicinctus) (P60615 whole entry, looked up): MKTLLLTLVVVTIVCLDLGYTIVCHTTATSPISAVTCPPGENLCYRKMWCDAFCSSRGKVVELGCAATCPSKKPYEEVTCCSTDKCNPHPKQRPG
Chain of Torsin-1A-interacting protein 1 (Homo sapiens) (Q5JTV8 whole entry, looked up): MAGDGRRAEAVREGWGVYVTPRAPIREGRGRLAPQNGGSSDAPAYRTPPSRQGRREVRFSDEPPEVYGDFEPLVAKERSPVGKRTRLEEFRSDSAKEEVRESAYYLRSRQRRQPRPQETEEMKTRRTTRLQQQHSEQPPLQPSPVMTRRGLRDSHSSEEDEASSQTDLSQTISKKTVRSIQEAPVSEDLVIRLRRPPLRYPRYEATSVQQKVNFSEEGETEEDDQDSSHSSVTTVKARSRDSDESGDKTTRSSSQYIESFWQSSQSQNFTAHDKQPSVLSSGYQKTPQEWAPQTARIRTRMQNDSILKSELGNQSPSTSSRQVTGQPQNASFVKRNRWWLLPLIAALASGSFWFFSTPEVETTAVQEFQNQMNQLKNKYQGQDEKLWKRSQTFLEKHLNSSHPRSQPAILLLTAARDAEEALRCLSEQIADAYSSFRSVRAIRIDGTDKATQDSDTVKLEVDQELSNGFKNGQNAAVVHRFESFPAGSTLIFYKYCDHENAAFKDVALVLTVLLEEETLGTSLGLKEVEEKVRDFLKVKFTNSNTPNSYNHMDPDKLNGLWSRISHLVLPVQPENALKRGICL

Consider `CCCC[C@@H](O)C1=C(COc2ccccc2)Cn2c(=O)n(-c3ccccc3)c(=O)n2[C@H]1CO`, for which the composite z-score in [1] is -0.616; in [3] it was 0.0253; in [4], -0.634; in assay [5] it was -0.116; in assay [6] it was -0.124; in assay [7] it was -0.248. For the same compound, the composite z-score was -0.182 in assay [8]; -0.222 in assay [9]; -1.62 in assay [10]; -0.0711 in the assay with Albumin (Bos taurus); -0.187 in assay [12]; -0.148 in [13]. Further, the composite z-score is -0.0781 in [14]; 0.725 in assay [15]; 0.148 in [16]; -0.247 in the assay on Sam68 (KHDRBS1); 0.0826 in [17]; -0.494 in [18]. This compound also showed a z-score in assay [2] of -1.52. Besides, the composite Z-score in [11] is -0.116 (inactive).

Turning to `C=C(C)[C@@H]1CC=C(C(O)C2C=CC3C(=O)N(C4CCCCC4)C(=O)C3N2Nc2ccc(OC)cc2)CC1` (stereo not given in full), the composite z-score in [1] is 1.39; in [3], 0.3; in assay [4], 1.5; in assay [5], 0.417; in assay [6], -0.0738; in assay [7], -0.1. The composite z-score was -0.368 in [8]; 0.477 in assay [9]; 1.3 in assay [10]; 0.902 in the assay with Albumin (Bos taurus); 0.323 in assay [12]; -0.141 in assay [13]. The composite z-score in assay [14] worked out at 0.59; in assay [15] it was 2.54; in [16], 0.273; in the assay on Sam68 (KHDRBS1) it was 1.29; in assay [17], 0.0811; in assay [18], 1.09. This compound also yielded a z-score in assay [2] of -1.19. The composite Z-score in [11] was 0.494 (inactive).

For the compound `[N-]=[N+]=NCc1ccccc1[C@H]1OC(c2ccc(OCCCO)cc2)=N[C@@]1(Cc1ccccc1)C(N)=O`, the composite z-score in [1] is 1.44; in assay [3], -0.709; in [4], 0.931; in [5], 0.995; in [6] it was 0.283; in assay [7], -0.0576. The composite z-score was determined as 0.654 in assay [8]; 1.76 in [9]; 2.54 in assay [10]; 0.883 with Albumin (Bos taurus); 0.391 in assay [12]; 0.0029 in assay [13]. Besides, the composite z-score is 0.589 in assay [14]; 2.29 in assay [15]; 0.112 in assay [16]; 1.29 with Sam68 (KHDRBS1); -0.797 in [17]; 1.19 in assay [18]. Besides, the z-score in assay [2] was -1.46. In addition, the composite Z-score in assay [11] is -0.379 (inactive).

As for `Cc1ccc(C(C)CC(O)C2C=CC3C(=O)N(Cc4ccccc4)C(=O)C3N2n2cnnc2)o1` (stereo not given), the composite z-score in assay [1] is 1.22; in assay [3], -0.304; in assay [4] it was 0.455; in [5] it was 0.0454; in [6], 0.688; in [7], 0.765. Moreover, the composite z-score in [8] worked out at 2.12; in [9], 0.342; in [10], 0.279; with Albumin (Bos taurus) it was 1.03; in assay [12], 1.3; in assay [13] it was 0.654. Besides, the composite z-score in assay [14] is 0.461; in [15] it was 1.7; in [16], 0.704; in the assay on Sam68 (KHDRBS1), 1.12; in [17], -0.377; in assay [18] it was 1.17. This compound had a z-score in assay [2] of 0.236. The composite Z-score in [11] was 0.391 (inactive).

In the case of `CCC[C@@H]1C[C@@]1(CCC)[C@@H](NC(=O)c1cccs1)c1ccc(Cl)cc1`, the composite z-score is -0.364 in assay [1]; -2.42 in assay [3]; 0.883 in assay [4]; 0.881 in assay [5]; 0.0529 in assay [6]; 0.29 in [7]. Besides, the composite z-score in [8] was 1.39; in assay [9], -0.506; in [10] it was -0.0153; with Albumin (Bos taurus) it was 0.259; in assay [12], -0.102; in assay [13], -0.0617. The composite z-score in assay [14] was 0.247; in assay [15], 0.855; in assay [16], -0.199; with Sam68 (KHDRBS1) it was -0.0604; in [17], -0.693; in assay [18], -0.596. The compound also gave a z-score in assay [2] of -2.05. In [11], the composite Z-score is -0.222 (inactive).
